Assay results reported in paper PMC7862700, “An all-to-all approach to the identification of sequence-specific readers for epigenetic DNA modifications on cytosine”.

Tests used:
Experiment in all cases: DAPPL (digital affinity profiling via proximity ligation, sequencing); 10 mM Tris-HCl pH 7.5, 50 mM NaCl, 1 mM DTT, 4% glycerol, room temperature, 30 min; GST-TFs on glutathione beads, 16-mer random dsDNA library, 0.1% formaldehyde crosslink after washing; high values mean tight binding
FEV = target: T1, FEV (Homo sapiens, UniProt Q99581 1-238); conditions: protein: recombinant; tags: N-terminal GST; dsDNA, one strand shown
T1 sequence: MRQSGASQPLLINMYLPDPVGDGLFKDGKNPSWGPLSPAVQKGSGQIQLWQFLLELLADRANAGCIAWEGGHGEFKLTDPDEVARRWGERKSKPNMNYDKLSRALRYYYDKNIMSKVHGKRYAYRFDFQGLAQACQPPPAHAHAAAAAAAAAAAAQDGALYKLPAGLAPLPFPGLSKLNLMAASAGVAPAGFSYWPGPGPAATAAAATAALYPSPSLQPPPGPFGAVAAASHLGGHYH
Procedure, shortened: (§1)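 Pools of DNA-barcoded human transcription factors, expressed in yeast as GST fusions on glutathione beads and combined with a tag-only sample, were incubated with 200 nmole of a 16-mer random double-stranded DNA library. Incubation took 30 min at room temperature in Tris/NaCl/DTT/glycerol buffer and was followed by washing, 0.1% formaldehyde crosslinking, proximity ligation (BsaI/T4 ligase, 1 h, 37 °C), PCR amplification and sequencing on an Illumina NextSeq500. Binding signal is the ratio of a hexamer's read frequency for a factor to its frequency for the tag-only sample.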

ETV5 = ETV5 (Homo sapiens, UniProt P41161 1-510); conditions: protein: recombinant; tags: N-terminal GST; dsDNA, one strand shown
Procedure, shortened: as §1

HSF1 = HSF1 (Homo sapiens, UniProt Q00613 1-529); conditions: protein: recombinant; tags: N-terminal GST; chain copies: 3; dsDNA, one strand shown
Procedure, shortened: as §1

SPIC = target: T2, SPIC (Homo sapiens, UniProt Q8N5J4 1-248); conditions: protein: recombinant; tags: N-terminal GST; dsDNA, one strand shown
T2 sequence: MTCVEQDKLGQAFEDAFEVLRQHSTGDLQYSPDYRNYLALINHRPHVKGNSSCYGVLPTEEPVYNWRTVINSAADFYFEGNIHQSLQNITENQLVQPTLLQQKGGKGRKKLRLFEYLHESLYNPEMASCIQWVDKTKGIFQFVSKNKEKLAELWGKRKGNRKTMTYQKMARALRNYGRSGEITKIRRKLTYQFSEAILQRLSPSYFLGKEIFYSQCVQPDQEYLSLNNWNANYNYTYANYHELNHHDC
Procedure, shortened: as §1

ELF4 = ELF4 (Homo sapiens, UniProt Q99607 1-663); conditions: protein: recombinant; tags: N-terminal GST; dsDNA, one strand shown
Procedure, shortened: as §1

ELK4 = target: T3, ELK4 (Homo sapiens, UniProt P28324-2 1-405); conditions: protein: recombinant; tags: N-terminal GST; dsDNA, one strand shown
T3 sequence: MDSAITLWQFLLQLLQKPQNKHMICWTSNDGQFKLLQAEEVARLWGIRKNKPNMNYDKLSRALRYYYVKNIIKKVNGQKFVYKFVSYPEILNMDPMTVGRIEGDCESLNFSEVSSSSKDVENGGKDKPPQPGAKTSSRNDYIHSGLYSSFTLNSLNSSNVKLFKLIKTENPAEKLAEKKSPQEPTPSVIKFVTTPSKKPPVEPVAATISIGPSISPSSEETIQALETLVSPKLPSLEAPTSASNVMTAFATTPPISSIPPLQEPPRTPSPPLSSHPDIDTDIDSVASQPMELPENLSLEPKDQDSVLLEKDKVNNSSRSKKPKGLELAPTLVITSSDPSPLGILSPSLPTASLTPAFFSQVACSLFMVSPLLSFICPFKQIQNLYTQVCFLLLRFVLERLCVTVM
Procedure, shortened: as §1

ETV2 = target: T4, ETV2 (Homo sapiens, UniProt O00321 1-342); conditions: protein: recombinant; tags: N-terminal GST; dsDNA, one strand shown
T4 sequence: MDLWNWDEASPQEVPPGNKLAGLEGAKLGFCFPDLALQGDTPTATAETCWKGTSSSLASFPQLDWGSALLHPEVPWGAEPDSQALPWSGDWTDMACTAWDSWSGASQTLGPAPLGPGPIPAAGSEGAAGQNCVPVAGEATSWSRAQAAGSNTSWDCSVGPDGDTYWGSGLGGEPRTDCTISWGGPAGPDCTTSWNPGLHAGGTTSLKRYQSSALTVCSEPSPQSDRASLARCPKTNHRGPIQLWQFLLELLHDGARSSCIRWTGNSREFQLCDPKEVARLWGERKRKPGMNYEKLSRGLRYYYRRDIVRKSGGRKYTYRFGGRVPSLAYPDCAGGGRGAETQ
Procedure, shortened: as §1

ELF3 = target: T5, ELF3 (Homo sapiens, UniProt P78545 1-371); conditions: protein: recombinant; tags: N-terminal GST; dsDNA, one strand shown
T5 sequence: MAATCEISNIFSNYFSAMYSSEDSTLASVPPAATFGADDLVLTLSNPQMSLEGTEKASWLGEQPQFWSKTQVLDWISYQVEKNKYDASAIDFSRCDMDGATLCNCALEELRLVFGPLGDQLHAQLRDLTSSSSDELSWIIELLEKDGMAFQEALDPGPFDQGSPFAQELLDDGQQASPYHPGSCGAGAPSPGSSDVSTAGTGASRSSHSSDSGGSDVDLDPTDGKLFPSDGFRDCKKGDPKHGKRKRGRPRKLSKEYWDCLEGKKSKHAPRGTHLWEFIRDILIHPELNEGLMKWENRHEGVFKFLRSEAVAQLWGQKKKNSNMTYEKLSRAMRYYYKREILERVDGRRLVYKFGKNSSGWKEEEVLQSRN
Procedure, shortened: as §1

CRX = CRX (Homo sapiens, UniProt O43186 1-299); conditions: protein: recombinant; tags: N-terminal GST; dsDNA, one strand shown
Procedure, shortened: as §1

ETV1 = ETV1 (Homo sapiens, UniProt P50549 1-477); conditions: protein: recombinant; tags: N-terminal GST; dsDNA, one strand shown
Procedure, shortened: as §1

HSF1, sequence (Q00613 whole entry): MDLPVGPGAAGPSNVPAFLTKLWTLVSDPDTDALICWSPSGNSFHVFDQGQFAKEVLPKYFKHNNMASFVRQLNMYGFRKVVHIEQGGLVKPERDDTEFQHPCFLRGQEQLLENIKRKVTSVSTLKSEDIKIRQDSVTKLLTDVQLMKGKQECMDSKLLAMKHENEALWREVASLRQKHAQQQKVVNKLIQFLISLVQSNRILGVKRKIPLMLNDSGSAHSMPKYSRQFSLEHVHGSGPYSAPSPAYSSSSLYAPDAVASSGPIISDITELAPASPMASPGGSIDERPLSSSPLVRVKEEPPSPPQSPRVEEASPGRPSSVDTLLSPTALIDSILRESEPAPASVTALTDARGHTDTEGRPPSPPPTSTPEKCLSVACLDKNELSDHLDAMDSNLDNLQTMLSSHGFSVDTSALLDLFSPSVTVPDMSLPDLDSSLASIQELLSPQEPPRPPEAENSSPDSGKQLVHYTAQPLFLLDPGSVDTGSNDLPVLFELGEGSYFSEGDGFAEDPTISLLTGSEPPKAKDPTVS
CRX, sequence (O43186 whole entry): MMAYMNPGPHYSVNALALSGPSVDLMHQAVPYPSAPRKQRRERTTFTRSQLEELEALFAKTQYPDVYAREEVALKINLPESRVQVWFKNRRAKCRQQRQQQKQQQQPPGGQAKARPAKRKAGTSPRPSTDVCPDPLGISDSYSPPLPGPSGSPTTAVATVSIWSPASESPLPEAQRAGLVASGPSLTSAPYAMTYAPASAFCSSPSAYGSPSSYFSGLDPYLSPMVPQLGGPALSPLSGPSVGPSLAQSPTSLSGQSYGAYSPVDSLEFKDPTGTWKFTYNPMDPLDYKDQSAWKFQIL
ETV1, sequence (P50549 whole entry): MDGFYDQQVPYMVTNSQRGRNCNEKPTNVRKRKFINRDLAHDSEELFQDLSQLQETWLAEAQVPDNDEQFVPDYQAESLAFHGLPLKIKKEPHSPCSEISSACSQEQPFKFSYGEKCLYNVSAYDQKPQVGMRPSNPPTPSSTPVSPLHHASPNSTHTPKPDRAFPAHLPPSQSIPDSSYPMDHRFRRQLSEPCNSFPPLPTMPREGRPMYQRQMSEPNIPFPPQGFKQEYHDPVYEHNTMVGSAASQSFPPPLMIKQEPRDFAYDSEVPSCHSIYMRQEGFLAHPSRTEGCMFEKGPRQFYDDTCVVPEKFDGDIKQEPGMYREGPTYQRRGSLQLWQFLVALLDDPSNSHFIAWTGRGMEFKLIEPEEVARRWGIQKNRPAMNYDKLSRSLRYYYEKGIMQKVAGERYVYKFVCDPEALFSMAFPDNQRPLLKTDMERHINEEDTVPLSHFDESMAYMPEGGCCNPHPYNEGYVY
ELF4, sequence (Q99607 whole entry): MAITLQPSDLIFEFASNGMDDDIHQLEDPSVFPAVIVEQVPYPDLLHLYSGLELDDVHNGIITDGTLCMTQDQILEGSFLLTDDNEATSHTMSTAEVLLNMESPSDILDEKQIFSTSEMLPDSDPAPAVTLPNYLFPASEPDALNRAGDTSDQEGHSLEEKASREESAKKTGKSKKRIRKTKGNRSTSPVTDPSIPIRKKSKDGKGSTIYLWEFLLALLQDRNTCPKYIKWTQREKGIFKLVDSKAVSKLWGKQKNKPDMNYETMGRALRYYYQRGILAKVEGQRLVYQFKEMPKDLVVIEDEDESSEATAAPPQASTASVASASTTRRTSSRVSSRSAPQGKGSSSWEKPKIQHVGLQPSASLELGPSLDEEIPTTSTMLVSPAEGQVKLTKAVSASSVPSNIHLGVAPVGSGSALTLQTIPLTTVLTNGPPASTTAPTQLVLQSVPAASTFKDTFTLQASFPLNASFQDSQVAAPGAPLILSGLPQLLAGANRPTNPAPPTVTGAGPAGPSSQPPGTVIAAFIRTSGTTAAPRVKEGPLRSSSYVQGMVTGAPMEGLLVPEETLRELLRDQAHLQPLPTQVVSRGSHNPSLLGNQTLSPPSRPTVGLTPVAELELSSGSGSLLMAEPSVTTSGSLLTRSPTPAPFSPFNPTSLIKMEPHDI
ETV5, sequence (P41161 whole entry): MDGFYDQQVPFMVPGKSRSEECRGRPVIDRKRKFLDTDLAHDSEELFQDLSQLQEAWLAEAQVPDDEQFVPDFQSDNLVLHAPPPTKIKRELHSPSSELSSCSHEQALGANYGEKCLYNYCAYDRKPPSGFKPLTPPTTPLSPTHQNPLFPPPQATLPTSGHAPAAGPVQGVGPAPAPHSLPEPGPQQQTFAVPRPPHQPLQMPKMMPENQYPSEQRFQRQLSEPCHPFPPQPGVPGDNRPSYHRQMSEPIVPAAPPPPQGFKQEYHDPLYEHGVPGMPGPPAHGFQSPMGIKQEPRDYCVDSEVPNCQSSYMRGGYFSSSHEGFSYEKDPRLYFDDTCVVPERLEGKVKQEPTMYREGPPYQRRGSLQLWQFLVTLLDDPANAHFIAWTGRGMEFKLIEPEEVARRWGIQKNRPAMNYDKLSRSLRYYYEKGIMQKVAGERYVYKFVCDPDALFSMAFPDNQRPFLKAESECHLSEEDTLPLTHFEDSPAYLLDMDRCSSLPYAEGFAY

Sequence: ATTCTG
- binding signal (FEV): 1.23 fold enrichment (6-mer frequency, TF over GST control)
- binding signal (ETV5): 1.29 fold enrichment (6-mer frequency, TF over GST control)
- binding signal (HSF1): 2.18 fold enrichment (6-mer frequency, TF over GST control)
- binding signal (SPIC): 1.11 fold enrichment (6-mer frequency, TF over GST control)
- binding signal (ELF4): 1.37 fold enrichment (6-mer frequency, TF over GST control)
- binding signal (ELK4): 1.38 fold enrichment (6-mer frequency, TF over GST control)
- binding signal (ETV2): 1.43 fold enrichment (6-mer frequency, TF over GST control)
- binding signal (ELF3): 1.08 fold enrichment (6-mer frequency, TF over GST control)
- binding signal (CRX): 1.5 fold enrichment (6-mer frequency, TF over GST control)
- binding signal (ETV1): 1.45 fold enrichment (6-mer frequency, TF over GST control)
